The record followed here is paper PMC7862700, “An all-to-all approach to the identification of sequence-specific readers for epigenetic DNA modifications on cytosine”.

Holding throughout (assay): DAPPL (digital affinity profiling via proximity ligation, sequencing); 10 mM Tris-HCl pH 7.5, 50 mM NaCl, 1 mM DTT, 4% glycerol, room temperature, 30 min; GST-TFs on glutathione beads, 16-mer random dsDNA library, 0.1% formaldehyde crosslink after washing; high values mean tight binding
What all share (settings): protein: recombinant; tags: N-terminal GST; dsDNA, one strand shown

One test deals with T1, ERF (Homo sapiens, UniProt P50548 1-548).
T1 sequence: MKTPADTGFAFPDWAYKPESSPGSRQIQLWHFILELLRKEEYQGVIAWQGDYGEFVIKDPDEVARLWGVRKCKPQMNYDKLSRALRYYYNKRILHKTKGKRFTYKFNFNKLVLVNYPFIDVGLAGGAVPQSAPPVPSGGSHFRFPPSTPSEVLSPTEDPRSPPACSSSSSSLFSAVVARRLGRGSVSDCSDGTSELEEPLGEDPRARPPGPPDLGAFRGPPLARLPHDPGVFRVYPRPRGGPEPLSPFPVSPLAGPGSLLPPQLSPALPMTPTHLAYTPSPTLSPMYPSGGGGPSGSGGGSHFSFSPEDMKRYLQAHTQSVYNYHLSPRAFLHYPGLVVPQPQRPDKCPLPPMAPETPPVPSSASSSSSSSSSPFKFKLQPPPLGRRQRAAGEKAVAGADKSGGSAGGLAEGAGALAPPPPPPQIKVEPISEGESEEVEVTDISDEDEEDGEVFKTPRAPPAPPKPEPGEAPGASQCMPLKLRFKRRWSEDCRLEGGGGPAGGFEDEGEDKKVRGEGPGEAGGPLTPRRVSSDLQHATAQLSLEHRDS
Summed up: (§1)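 Each value of binding signal is a hexamer's read frequency for a factor divided by the same hexamer's frequency in the tag-only sample. Barcoded, bead-captured GST fusions of human transcription factors made in yeast were pooled with that sample and incubated with 200 nmole of a random double-stranded 16-mer DNA library in Tris/NaCl/DTT/glycerol buffer at room temperature for 30 min. Washing, 0.1% formaldehyde crosslinking, proximity ligation, PCR and Illumina NextSeq500 sequencing followed.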

The target of the next test is T2, ETV3L (Homo sapiens, UniProt Q6ZN32 1-361).
T2 sequence: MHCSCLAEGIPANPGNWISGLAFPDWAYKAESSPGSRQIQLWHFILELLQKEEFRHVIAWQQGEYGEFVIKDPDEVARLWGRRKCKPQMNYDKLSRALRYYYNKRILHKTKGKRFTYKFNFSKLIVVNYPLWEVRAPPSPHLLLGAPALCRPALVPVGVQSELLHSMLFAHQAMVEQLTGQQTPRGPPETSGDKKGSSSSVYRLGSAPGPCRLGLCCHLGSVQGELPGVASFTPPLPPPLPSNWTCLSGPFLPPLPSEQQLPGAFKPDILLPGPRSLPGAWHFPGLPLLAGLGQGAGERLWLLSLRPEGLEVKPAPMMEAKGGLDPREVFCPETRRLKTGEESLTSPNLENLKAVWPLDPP
Summed up:
as §1

The target of a further test is T3, ETS2 (Homo sapiens, UniProt P15036 1-469).
T3 sequence: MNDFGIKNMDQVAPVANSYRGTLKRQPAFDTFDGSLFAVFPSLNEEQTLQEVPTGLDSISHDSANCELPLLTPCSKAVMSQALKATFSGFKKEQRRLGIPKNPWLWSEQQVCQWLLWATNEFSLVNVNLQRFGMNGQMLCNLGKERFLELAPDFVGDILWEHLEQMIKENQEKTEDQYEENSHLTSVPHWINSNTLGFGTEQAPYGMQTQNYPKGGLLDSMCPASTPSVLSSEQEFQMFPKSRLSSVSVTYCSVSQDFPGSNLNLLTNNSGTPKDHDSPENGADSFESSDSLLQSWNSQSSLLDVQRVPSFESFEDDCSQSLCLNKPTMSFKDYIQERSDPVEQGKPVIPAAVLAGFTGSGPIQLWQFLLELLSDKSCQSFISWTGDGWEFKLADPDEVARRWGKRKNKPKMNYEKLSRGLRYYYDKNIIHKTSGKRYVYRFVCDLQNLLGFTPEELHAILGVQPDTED
Summed up:
as §1

In a further test the target is T4, SPDEF (Homo sapiens, UniProt O95238 1-335).
T4 sequence: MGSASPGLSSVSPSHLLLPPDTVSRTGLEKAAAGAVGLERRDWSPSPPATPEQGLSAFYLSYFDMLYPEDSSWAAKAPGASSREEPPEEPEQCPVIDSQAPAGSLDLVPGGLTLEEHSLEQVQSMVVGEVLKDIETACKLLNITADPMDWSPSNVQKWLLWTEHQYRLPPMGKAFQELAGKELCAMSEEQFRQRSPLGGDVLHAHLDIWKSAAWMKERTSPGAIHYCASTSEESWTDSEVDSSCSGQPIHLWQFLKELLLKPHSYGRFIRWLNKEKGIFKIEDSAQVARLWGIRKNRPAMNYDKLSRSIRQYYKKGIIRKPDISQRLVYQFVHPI
Summed up:
as §1

Another test deals with T5, ETV7 (Homo sapiens, UniProt Q9Y603 1-341).
T5 sequence: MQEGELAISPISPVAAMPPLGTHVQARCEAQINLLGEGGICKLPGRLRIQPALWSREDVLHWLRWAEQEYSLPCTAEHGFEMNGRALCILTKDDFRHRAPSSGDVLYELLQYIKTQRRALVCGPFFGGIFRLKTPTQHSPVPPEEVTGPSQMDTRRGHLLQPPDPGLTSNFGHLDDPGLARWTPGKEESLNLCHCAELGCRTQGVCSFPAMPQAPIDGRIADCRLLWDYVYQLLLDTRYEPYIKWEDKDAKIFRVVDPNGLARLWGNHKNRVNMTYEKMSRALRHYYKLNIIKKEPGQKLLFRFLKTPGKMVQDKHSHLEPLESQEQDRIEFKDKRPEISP
Summed up: as §1

The target in another test is T6, ELF5 (Homo sapiens, UniProt Q9UKW6-2 1-255).
T6 sequence: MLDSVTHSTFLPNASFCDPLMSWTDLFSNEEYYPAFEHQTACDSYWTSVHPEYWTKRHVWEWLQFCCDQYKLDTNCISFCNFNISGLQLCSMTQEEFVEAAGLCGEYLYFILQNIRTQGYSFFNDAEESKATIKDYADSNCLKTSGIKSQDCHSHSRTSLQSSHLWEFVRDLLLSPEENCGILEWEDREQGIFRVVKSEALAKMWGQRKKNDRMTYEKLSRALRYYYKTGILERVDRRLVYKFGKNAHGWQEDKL
The method in brief:
as §1

A further test addresses T7, ETV3 (Homo sapiens, UniProt P41162-2 1-143).
T7 sequence: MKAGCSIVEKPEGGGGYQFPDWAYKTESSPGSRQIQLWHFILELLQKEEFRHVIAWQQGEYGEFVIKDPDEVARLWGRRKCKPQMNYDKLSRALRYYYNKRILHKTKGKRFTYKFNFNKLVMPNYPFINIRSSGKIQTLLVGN
The method in brief: as §1

The target in the next test is ETV6 (Homo sapiens, UniProt P41212 1-452). Summed up: as §1
Sequence of ETV6 (P41212 whole entry): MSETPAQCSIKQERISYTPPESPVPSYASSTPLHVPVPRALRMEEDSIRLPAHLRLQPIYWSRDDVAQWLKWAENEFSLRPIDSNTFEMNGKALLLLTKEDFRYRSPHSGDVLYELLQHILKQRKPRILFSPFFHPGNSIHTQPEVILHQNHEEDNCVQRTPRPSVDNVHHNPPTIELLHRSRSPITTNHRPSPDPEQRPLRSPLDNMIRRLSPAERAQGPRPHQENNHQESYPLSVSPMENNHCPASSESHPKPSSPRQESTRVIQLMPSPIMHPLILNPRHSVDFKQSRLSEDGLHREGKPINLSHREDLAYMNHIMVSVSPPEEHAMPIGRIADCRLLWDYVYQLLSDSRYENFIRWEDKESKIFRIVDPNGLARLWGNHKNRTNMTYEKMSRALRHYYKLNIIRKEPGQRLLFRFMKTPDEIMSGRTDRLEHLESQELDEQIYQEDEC

With GGTTTG, the binding signal is 1.26 fold enrichment (6-mer frequency, TF over GST control) in the test with ERF; 1.16 fold enrichment (6-mer frequency, TF over GST control) in the test with ETV3L; 1.15 fold enrichment (6-mer frequency, TF over GST control) in the test with ETS2; 1.06 fold enrichment (6-mer frequency, TF over GST control) with SPDEF; 1.11 fold enrichment (6-mer frequency, TF over GST control) with ETV7; 1.16 fold enrichment (6-mer frequency, TF over GST control) in the test with ELF5. Also, the binding signal with ETV3 was 1.25 fold enrichment (6-mer frequency, TF over GST control); with ETV6 it was 1.17 fold enrichment (6-mer frequency, TF over GST control).

Regarding CTCTCC, the binding signal with ERF was 1.43 fold enrichment (6-mer frequency, TF over GST control); with ETV3L, 1.44 fold enrichment (6-mer frequency, TF over GST control); with ETS2 it was 1.43 fold enrichment (6-mer frequency, TF over GST control); with SPDEF, 1.22 fold enrichment (6-mer frequency, TF over GST control); with ETV7 it was 1.31 fold enrichment (6-mer frequency, TF over GST control); in the test with ELF5, 1.37 fold enrichment (6-mer frequency, TF over GST control). For the same sequence, the binding signal was 1.45 fold enrichment (6-mer frequency, TF over GST control) with ETV3 and 1.37 fold enrichment (6-mer frequency, TF over GST control) with ETV6.

Regarding ATATAT, the binding signal with ERF was 1.51 fold enrichment (6-mer frequency, TF over GST control); with ETV3L, 1.41 fold enrichment (6-mer frequency, TF over GST control); with ETS2, 1.39 fold enrichment (6-mer frequency, TF over GST control); with SPDEF it was 1.43 fold enrichment (6-mer frequency, TF over GST control); with ETV7, 1.29 fold enrichment (6-mer frequency, TF over GST control); with ELF5, 1.42 fold enrichment (6-mer frequency, TF over GST control). Besides, the binding signal was 1.41 fold enrichment (6-mer frequency, TF over GST control) in the test with ETV3 and 1.44 fold enrichment (6-mer frequency, TF over GST control) in the test with ETV6.

Take TTTTTT: the binding signal with ERF was 1.18 fold enrichment (6-mer frequency, TF over GST control); with ETV3L, 1.18 fold enrichment (6-mer frequency, TF over GST control); in the test with ETS2, 1.09 fold enrichment (6-mer frequency, TF over GST control); in the test with SPDEF, 1.22 fold enrichment (6-mer frequency, TF over GST control); with ETV7, 1.26 fold enrichment (6-mer frequency, TF over GST control); with ELF5, 1.14 fold enrichment (6-mer frequency, TF over GST control). Also, the binding signal is 1.2 fold enrichment (6-mer frequency, TF over GST control) with ETV3 and 1.11 fold enrichment (6-mer frequency, TF over GST control) in the test with ETV6.

Regarding CGACAT, the binding signal with ERF was 1.34 fold enrichment (6-mer frequency, TF over GST control); in the test with ETV3L, 1.22 fold enrichment (6-mer frequency, TF over GST control); in the test with ETS2, 1.32 fold enrichment (6-mer frequency, TF over GST control); in the test with SPDEF it was 1.4 fold enrichment (6-mer frequency, TF over GST control); in the test with ETV7 it was 1.23 fold enrichment (6-mer frequency, TF over GST control); with ELF5, 1.33 fold enrichment (6-mer frequency, TF over GST control). Moreover, the binding signal with ETV3 is 1.37 fold enrichment (6-mer frequency, TF over GST control); with ETV6 it was 1.42 fold enrichment (6-mer frequency, TF over GST control).

As to TGTATT, the binding signal with ERF was 1.36 fold enrichment (6-mer frequency, TF over GST control); in the test with ETV3L, 1.4 fold enrichment (6-mer frequency, TF over GST control); with ETS2 it was 1.4 fold enrichment (6-mer frequency, TF over GST control); in the test with SPDEF, 1.42 fold enrichment (6-mer frequency, TF over GST control); with ETV7 it was 1.4 fold enrichment (6-mer frequency, TF over GST control); in the test with ELF5, 1.26 fold enrichment (6-mer frequency, TF over GST control). Further, the binding signal with ETV3 is 1.41 fold enrichment (6-mer frequency, TF over GST control); with ETV6 it was 1.41 fold enrichment (6-mer frequency, TF over GST control).

As for TACGGA, the binding signal with ERF was 1.28 fold enrichment (6-mer frequency, TF over GST control); with ETV3L it was 1.34 fold enrichment (6-mer frequency, TF over GST control); in the test with ETS2 it was 1.38 fold enrichment (6-mer frequency, TF over GST control); in the test with SPDEF it was 1.47 fold enrichment (6-mer frequency, TF over GST control); with ETV7, 1.18 fold enrichment (6-mer frequency, TF over GST control); with ELF5, 1.51 fold enrichment (6-mer frequency, TF over GST control). The binding signal with ETV3 was 1.43 fold enrichment (6-mer frequency, TF over GST control); in the test with ETV6, 1.39 fold enrichment (6-mer frequency, TF over GST control).
